Results from ChEMBL document CHEMBL1961873, “Compounds: GSK PKIS; Assays: Nanosyn kinase panel” (2012).

Legend:
[1] = biological target: Serine/threonine-protein kinase PAK 6 (Homo sapiens) (UniProt Q9NQU5); conditions: at 1 µM;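 also: values are mean percent inhibition of PAK6 kinase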
[2] = system: Tyrosine-protein kinase ABL1 (Homo sapiens), P00519 [E255K]; conditions: at 0.1 µM
[3] = system: Tyrosine-protein kinase ABL1 (Homo sapiens), P00519 [E255K]; conditions: at 1 µM
[4] = system: Tyrosine-protein kinase ABL1 (Homo sapiens), P00519 [H396P]; conditions: at 0.1 µM
[5] = system: Tyrosine-protein kinase ABL1 (Homo sapiens), P00519 [H396P]; conditions: at 1 µM
[6] = system: Tyrosine-protein kinase ABL1 (Homo sapiens), P00519 [M351T]; conditions: at 0.1 µM
[7] = system: Tyrosine-protein kinase ABL1 (Homo sapiens), P00519 [M351T]; conditions: at 1 µM
[8] = system: Tyrosine-protein kinase ABL1 (Homo sapiens), P00519 [Q252H]; conditions: at 0.1 µM
[9] = system: Tyrosine-protein kinase ABL1 (Homo sapiens), P00519 [Q252H]; conditions: at 1 µM
[10] = system: Tyrosine-protein kinase ABL1 (Homo sapiens), P00519 [T315I]; conditions: at 0.1 µM

Serine/threonine-protein kinase PAK 6 (Homo sapiens), sequence (Q9NQU5 whole entry, looked up): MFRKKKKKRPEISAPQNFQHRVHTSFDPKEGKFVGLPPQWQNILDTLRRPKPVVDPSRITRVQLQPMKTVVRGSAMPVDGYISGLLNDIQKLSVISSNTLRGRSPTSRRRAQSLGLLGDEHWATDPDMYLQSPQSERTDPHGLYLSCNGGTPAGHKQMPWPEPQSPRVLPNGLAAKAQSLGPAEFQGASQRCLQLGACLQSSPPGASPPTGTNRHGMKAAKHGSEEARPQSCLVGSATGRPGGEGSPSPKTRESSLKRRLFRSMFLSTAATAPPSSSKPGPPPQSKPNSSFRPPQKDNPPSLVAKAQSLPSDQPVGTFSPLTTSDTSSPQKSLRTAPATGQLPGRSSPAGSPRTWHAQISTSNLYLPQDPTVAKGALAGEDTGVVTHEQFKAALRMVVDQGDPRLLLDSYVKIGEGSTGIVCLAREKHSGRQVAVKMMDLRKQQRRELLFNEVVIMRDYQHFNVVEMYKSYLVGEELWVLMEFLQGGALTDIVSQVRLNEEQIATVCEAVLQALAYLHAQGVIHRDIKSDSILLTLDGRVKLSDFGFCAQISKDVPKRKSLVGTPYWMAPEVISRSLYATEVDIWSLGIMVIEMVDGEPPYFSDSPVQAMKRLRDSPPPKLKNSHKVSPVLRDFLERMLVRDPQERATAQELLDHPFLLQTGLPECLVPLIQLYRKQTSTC

Compound | inhibition [1] [%] | inhibition [2] [%] | inhibition [3] [%] | inhibition [4] [%] | inhibition [5] [%] | inhibition [6] [%] | inhibition [7] [%] | inhibition [8] [%] | inhibition [9] [%] | inhibition [10] [%]
Cc1ccc2c(-c3ccnc(Nc4ccc5c(c4)OCCO5)n3)c(-c3ccc(C(F)(F)F)cc3)nn2n1 | 10.7 | 2.27 | 3.32 | 2.14 | 3.45 | 0.52 | 3.13 | 1.51 | 4.16 | 0.69
NS(=O)(=O)c1cccc(-c2cc3ccncc3cc2OCc2ccccc2)c1 | -4 | 1.9 | 4.18 | 4.37 | 9.55 | 3.86 | 8.19 | 3.13 | 6.44 | 3.3
COC(=O)Nc1nc2cc(Oc3ccc(NC(=O)Nc4cccc(Br)c4)cc3)ccc2[nH]1 | -4.46 | 4.52 | 5.09 | 16.4 | 35 | 42.6 | 54.6 | 39.7 | 57.8 | 30.1
Nc1ccc(C#Cc2cncnc2Nc2ccc(OCc3cccc(F)c3)c(Cl)c2)cc1 | -1.86 | 2.88 | 3.39 | 2.21 | 2.72 | -1.21 | 0.91 | 2.9 | 2.24 | 1.6
Cc1cc(-c2ccccn2)cc(C)c1/C=C/c1cncc(-c2nn[nH]n2)c1 | -5.17 | -0.88 | 3.22 | 3.18 | 8.77 | 0.81 | 5.63 | 3.34 | 9.01 | 0.21
FC(F)(F)c1ccc(-c2nn3ncccc3c2-c2ccnc(Nc3ccc4c(c3)OCCO4)n2)cc1 | 15.5 | -0.31 | 0.99 | 0.37 | 8.02 | 1.83 | 13.9 | 2.75 | 8.01 | 1.73
COc1cccc(-n2ncc3c(N/N=C/c4ccc(C)cc4)ncnc32)c1 | -8.44 | 18.9 | 65.3 | 28.1 | 73.5 | 25.4 | 73.7 | 37.6 | 81.4 | 5.28
COc1cccc(-n2ncc3c(N/N=C/c4ccc(S(C)(=O)=O)cc4)ncnc32)c1 | 5.24 | 79 | 93.4 | 85.2 | 94.1 | 84.9 | 95.5 | 87.2 | 95 | 49.4
O=S(=O)(CCOCc1ccc(-c2ccc3ncnc(Nc4ccc(OCc5cccc(F)c5)c(Cl)c4)c3c2)o1)c1ccccc1 | -7.47 | 0.44 | -0.12 | 0.4 | 2.46 | 1.57 | 0.99 | 3.02 | 3.04 | -0.12
COC(=O)c1ccc2c(c1)C(=Cc1cc(Br)c(O)c(Br)c1)C(=O)N2 | -6.8 | 2.18 | 13.1 | 4.03 | 14.9 | 0.64 | 12.9 | 2.75 | 15.8 | 1.82
NC(=O)c1cccc(Nc2nccc(Nc3cccc(F)c3)n2)c1 | -5.46 | 7.73 | 47 | 9.26 | 56.1 | 9.02 | 57.7 | 9.5 | 53.9 | 1.3
Cc1cc(Cl)cc2c1NC(=O)C2=NNc1ccc(S(N)(=O)=O)cc1 | -1.69 | 1.25 | 5.11 | 2.97 | 8.01 | -0.27 | 6.65 | 4.15 | 7.11 | 1.38
NS(=O)(=O)c1ccc(NC=C2C(=O)Nc3ccc4ncsc4c32)cc1 | -1.77 | 6.89 | 37.9 | 10.9 | 46.7 | 10.9 | 50.6 | 14.4 | 56.3 | 15
CC(C)c1ccc2c(c1)NC(=O)/C2=N/Nc1ccc(S(N)(=O)=O)cc1 | -5.25 | 1.09 | 12 | 5.36 | 33.7 | 7.06 | 38 | 4.4 | 26.6 | 1.24
NS(=O)(=O)c1ccc(N/N=C2\C(=O)Nc3ccc(Cl)cc32)cc1 | 7.73 | -0.63 | 5.98 | 3.92 | 12.9 | 1.55 | 12.6 | 2.4 | 9.91 | 0.91
NS(=O)(=O)c1cccc(Nc2cc(-c3ccc(F)cc3)n[nH]2)c1 | 13 | 1.07 | 8.03 | 5.72 | 15.4 | 2.42 | 19.8 | 4.73 | 18.2 | 1.49
N#Cc1c(NC(=O)c2ccccc2F)sc2c1CCCC2 | 3.35 | -0.62 | 1.08 | 0.3 | -1.4 | 0.7 | 0.57 | -0.76 | -0.72 | -0.91
